# Inconclusive results are not listed. Entries that show only a call come without a potency. A number with no mark means an inactive call. Activity calls are given as the source filed them. The call rests on the fitted dose curve; in most records, active means well fitted curve in the direction sought with a large enough effect; inconclusive means small, poorly fitted or top-dose-only effect, or another doubt; inactive means no such curve, though single readings can be large; an effect the other way counts as inactive or inconclusive.
# Key:
# [1] = target: Metallo-beta-lactamase type 2 (Klebsiella pneumoniae) (UniProt C7C422); test: qHTS to identify inhibitors of the New Delhi Metallo-beta-lactamase (NDM): assay validation screen against the NCATS LOPAC Collection (AID 1794843); details: NDM-1 enzyme, nitrocefin hydrolysis, absorbance 485 nm; series mostly up to 38.4 µM; further: potency means the concentration at half of the fitted maximal effect
# Chain of Metallo-beta-lactamase type 2 (Klebsiella pneumoniae) (C7C422 whole entry, looked up): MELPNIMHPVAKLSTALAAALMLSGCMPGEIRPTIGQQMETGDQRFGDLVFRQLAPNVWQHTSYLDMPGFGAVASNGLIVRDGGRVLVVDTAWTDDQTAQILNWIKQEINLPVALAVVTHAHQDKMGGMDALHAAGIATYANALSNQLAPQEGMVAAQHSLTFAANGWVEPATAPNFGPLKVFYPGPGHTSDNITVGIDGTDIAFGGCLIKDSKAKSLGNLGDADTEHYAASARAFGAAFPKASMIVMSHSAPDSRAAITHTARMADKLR
# How it was run: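 Enzyme 2 nM final, 50 mM HEPES pH 7.0, 1 uM ZnSO4, 0.01% Tween20; cpds in DMSO, preincub w/ enzyme; + nitrocefin (50 uM stock); A485 at plateau; no-enzyme column as blank.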
# [2] = target: Phospholipid hydroperoxide glutathione peroxidase GPX4 (Homo sapiens) (UniProt P36969); test: Primary qHTS Assay for Inhibitors of Recombinant Selenoprotein Glutathione Peroxidase 4 (GPX4) (AID 1845192); details: recombinant GPX4, GR-coupled NADPH fluorescence, 15 min; series mostly up to 50 µM; further: nearly all actives have a fitted effect of over 65% in size
# Chain of Phospholipid hydroperoxide glutathione peroxidase GPX4 (Homo sapiens) (P36969 whole entry, looked up): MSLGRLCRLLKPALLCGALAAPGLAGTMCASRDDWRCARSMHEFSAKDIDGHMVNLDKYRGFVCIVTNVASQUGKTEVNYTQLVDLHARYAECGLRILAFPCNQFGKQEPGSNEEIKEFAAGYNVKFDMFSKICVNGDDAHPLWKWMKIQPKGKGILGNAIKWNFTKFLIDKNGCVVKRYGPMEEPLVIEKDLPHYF
# How it was run: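 GR-coupled readout: 100 nM GR, 1 mM GSH, 0.5 mM NADPH; NADPH fluorescence (ex 340/em 450 nm) read at t=0 and after 15 min RT. GPX4 200 nM, preincubated 30 min with compound; substrate 0.5 mM CHP.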
# [3] = qHTS profiling for inhibitors of Plasmodium falciparum proliferation (AID 504749); further: nearly all actives have a fitted effect of over 60% in size; further: potency means the concentration at half of the fitted maximal effect; details: P. falciparum in erythrocytes, SYBR Green DNA, 72 h
# How it was run: (§1)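 Parasite proliferation within erythrocytes, 72 h exposure. Endpoint: SYBR Green I fluorescence after overnight lysis at room temperature. Controls: 0.29 uM artemisinin, DMSO.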
# 3D7 = test: as above; details: P. falciparum in erythrocytes, SYBR Green DNA, 72 h; series mostly up to 28.7 µM
# How it was run: as §1
# 7G8 = test: as above; details: P. falciparum in erythrocytes, SYBR Green DNA, 72 h; series mostly up to 28.7 µM
# How it was run: as §1
# AA1029 = test: as above; details: P. falciparum in erythrocytes, SYBR Green DNA, 72 h; series mostly up to 28.7 µM
# How it was run: as §1
# AS120 = test: as above; details: P. falciparum in erythrocytes, SYBR Green DNA, 72 h; series mostly up to 28.7 µM
# How it was run: as §1
# ATS189 = test: as above; details: P. falciparum in erythrocytes, SYBR Green DNA, 72 h; series mostly up to 28.7 µM
# How it was run: as §1
# ATS95 = test: as above; details: P. falciparum in erythrocytes, SYBR Green DNA, 72 h; series mostly up to 28.7 µM
# How it was run: as §1
# C2A = test: as above; details: P. falciparum in erythrocytes, SYBR Green DNA, 72 h; series mostly up to 28.7 µM
# How it was run: as §1
# CP185 = test: as above; details: P. falciparum in erythrocytes, SYBR Green DNA, 72 h; series mostly up to 28.7 µM
# How it was run: as §1
# CP191 = test: as above; details: P. falciparum in erythrocytes, SYBR Green DNA, 72 h; series mostly up to 28.7 µM
# How it was run: as §1
# [4] = target: Glutathione peroxidase 1 (Homo sapiens) (UniProt P07203); test: Primary qHTS Assay for Inhibitors of Recombinant Selenoprotein Glutathione Peroxidase 1 (GPX1) (AID 1845191); details: recombinant GPX1, GR-coupled NADPH fluorescence, 15 min; series mostly up to 48.8 µM; further: nearly all actives have a fitted effect of over 65% in size
# Chain of Glutathione peroxidase 1 (Homo sapiens) (P07203 whole entry, looked up): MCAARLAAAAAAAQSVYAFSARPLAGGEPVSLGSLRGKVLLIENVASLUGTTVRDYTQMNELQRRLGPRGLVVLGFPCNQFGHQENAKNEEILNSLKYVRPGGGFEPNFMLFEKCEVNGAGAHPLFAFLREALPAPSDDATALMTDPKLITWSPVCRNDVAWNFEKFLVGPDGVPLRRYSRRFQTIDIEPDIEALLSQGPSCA
# How it was run: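 Recombinant GPX1 (10 nM final) was preincubated with compound for 30 min at room temperature, then reacted with 1 mM GSH, 0.5 mM CHP, 0.5 mM NADPH and 100 nM glutathione reductase; NADPH fluorescence (340/450 nm) was read at 0 and 15 min.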
# [5] = at 28.7 µM (top of the series), parasite line A
# [6] = at 28.7 µM (top of the series), parasite line B
Compound,Potency [1],outcome [2],"activity, negative = inhibition [3, 5] [%]","activity, negative = inhibition [3, 6] [%]",Potency (3D7),Potency (7G8),Potency (AA1029),Potency (AS120),Potency (ATS189),Potency (ATS95),Potency (C2A),Potency (CP185),Potency (CP191),Potency [4],Potency ([3]; parasite line A),Potency ([3]; parasite line B),"activity, negative = inhibition ([3]; at 12.8 µM (top of the series), parasite line A) [%]"
Cc1nc2c([nH]1)c(=O)n(C)c(=O)n2Cc1ccco1,inactive,inactive,-3.89,-2.06,inactive,inactive,inactive,inactive,inactive,inactive,inactive,inactive,inactive,–,–,–,–
NC(=Nc1ccccc1)Nc1ccccc1,–,inactive,-14.1,-13.7,inactive,–,inactive,inactive,inactive,inactive,inactive,inactive,inactive,inactive,–,–,–
CCCCNc1c(C(=O)OCC)c(C)nc2c1cnn2CC,inactive,inactive,2.9,-6.97,inactive,–,inactive,–,inactive,inactive,inactive,inactive,inactive,–,–,–,–
NC(=O)c1cn(Cc2c(F)cccc2F)nn1,inactive,inactive,14.6,0.958,inactive,inactive,inactive,inactive,inactive,inactive,inactive,inactive,inactive,–,–,–,–
CCCCNC(=O)NS(=O)(=O)c1ccc(C)cc1,inactive,inactive,1.62,0.192,inactive,inactive,inactive,inactive,inactive,inactive,inactive,inactive,inactive,–,–,–,–
O=C(O)CN(CCN(CC(=O)O)CC(=O)O)CCN(CC(=O)O)CC(=O)O,2.82 µM (active),–,7.8,-1.15,inactive,inactive,inactive,inactive,inactive,inactive,inactive,inactive,inactive,–,–,–,–
CCN(CC)CCOCCOC(=O)C1(c2ccccc2)CCCC1,–,inactive,–,–,–,1.78 µM (active),inactive,12.6 µM (active),7.08 µM (active),11.2 µM (active),–,inactive,7.94 µM (active),–,–,–,–
O=C(O)CCCCCCCC(=O)O,inactive,–,9.73,11.2,inactive,inactive,inactive,inactive,inactive,inactive,inactive,inactive,inactive,–,–,–,–
C[N+](C)(C)CCCCCCCCCC[N+](C)(C)C,inactive,inactive,–,–,5.62 µM (active),5.01 µM (active),5.62 µM (active),3.16 µM (active),4.47 µM (active),3.16 µM (active),5.62 µM (active),4.47 µM (active),3.55 µM (active),–,3.98 µM (active),1.58 µM (active),–
Cc1ccc(Cl)c(Nc2ccccc2C(=O)O)c1Cl,inactive,inactive,-0.156,-3.06,inactive,inactive,inactive,inactive,inactive,inactive,inactive,inactive,inactive,–,–,–,–
c1cc(CN2CCCCC2)cc(OCCCNc2nc3ccccc3s2)c1,inactive,inactive,–,–,–,6.31 µM (active),–,5.01 µM (active),–,7.94 µM (active),–,–,–,–,–,–,–
c1ccc2c(c1)CCCC2C1=NCCN1 (centres undefined),–,inactive,–,–,–,–,–,–,–,–,–,–,–,–,–,–,–
O=C1NCN(c2ccccc2)C12CCN(CCCC(c1ccc(F)cc1)c1ccc(F)cc1)CC2,inactive,–,–,–,3.55 µM (active),3.16 µM (active),5.01 µM (active),4.47 µM (active),10 µM (active),8.91 µM (active),7.08 µM (active),10 µM (active),5.62 µM (active),–,3.16 µM (active),7.94 µM (active),–
CCN1CCc2nc(N)oc2CC1,inactive,inactive,1.51,1.64,inactive,inactive,inactive,inactive,inactive,inactive,inactive,inactive,inactive,–,–,–,–
C[C@]12CCC(=O)C=C1CC[C@@H]1[C@@H]2CC[C@@]2(C)[C@H]1CC[C@]2(O)C(=O)CO,inactive,inactive,-9.28,20.5,inactive,–,inactive,inactive,inactive,inactive,inactive,inactive,inactive,–,–,–,–
CCCCNc1ccc(C(=O)OCCN(C)C)cc1,inactive,inactive,–,–,inactive,inactive,inactive,inactive,–,inactive,inactive,inactive,inactive,–,–,–,20
Nc1ncn([C@@H]2O[C@H](CO)[C@@H](O)[C@H]2O)c(=O)n1,inactive,inactive,-1.52,6.7,inactive,inactive,inactive,inactive,inactive,inactive,inactive,inactive,inactive,–,–,–,–
C[n+]1cc2c3c(ccc2c2ccc4cc5c(cc4c21)OCO5)OCO3,inactive,–,-18.2,-15.2,–,–,inactive,inactive,–,inactive,inactive,inactive,–,–,–,–,–
CCCC(C(=O)OCCN(CC)CC)(c1ccccc1)c1ccccc1,inactive,–,–,–,10 µM (active),3.98 µM (active),11.2 µM (active),–,–,–,–,–,–,–,–,–,–
O=C1CC2(CCCC2)CC(=O)N1CCCCN1CCN(c2ncccn2)CC1,inactive,inactive,11.6,9.29,inactive,–,inactive,inactive,inactive,inactive,inactive,inactive,inactive,–,–,–,–
CCOC(=O)c1cnc2c(cnn2CC)c1NN=C(C)C,inactive,inactive,15.4,-4.13,inactive,11.2 µM (active),inactive,inactive,inactive,inactive,inactive,inactive,inactive,–,–,–,–
CCN(CC)CCCN(c1ccccc1)C1Cc2ccccc2C1,inactive,–,–,–,10 µM (active),1.78 µM (active),4.47 µM (active),4.47 µM (active),12.6 µM (active),5.01 µM (active),11.2 µM (active),6.31 µM (active),5.01 µM (active),–,4.47 µM (active),7.08 µM (active),–
CC(=O)OCC1=C(C(=O)O)N2C(=O)[C@@H](NC(=O)Cc3cccs3)[C@H]2SC1,inactive,inactive,5.33,13.1,inactive,inactive,inactive,inactive,inactive,inactive,inactive,inactive,inactive,–,–,–,–

# Reference: PubChem BioAssay (NCATS)
